PHOSPHO1 inh: inhibitors of human PHOSPHO1 phosphatase. Q8TCT1. recombinant PHOSPHO1, absorbance phosphatase assay. inhibition, % at 13.3 µM. 290,000 tested, 1.1% active. AID 1565; in the data active = inhibition above about 60%
eIF4H inh: inhibitors of RNA binding by human eIF4H; Q15056; eIF4H fluorescence polarization binding assay; inhibition, % at 35 µM; 290,000 tested, 0.94% active;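 also: calls also rest on retests at 20 µM and on dose response follow-up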
A3A deaminase: blocks human APOBEC3A ssDNA deamination; P31941; recombinant A3A, FAM/TAMRA ssDNA deamination fluorescence; inhibition, % at 20 µM; 330,000 tested, 0.41% active;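 active = at least 40% inhibition at 20 µM here, with at most 30% in a related deaminase screen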;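 also: plate controls were A3A with DMSO for no effect and wells lacking A3A enzyme for full effect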
Target sequence (P31941 whole entry, looked up): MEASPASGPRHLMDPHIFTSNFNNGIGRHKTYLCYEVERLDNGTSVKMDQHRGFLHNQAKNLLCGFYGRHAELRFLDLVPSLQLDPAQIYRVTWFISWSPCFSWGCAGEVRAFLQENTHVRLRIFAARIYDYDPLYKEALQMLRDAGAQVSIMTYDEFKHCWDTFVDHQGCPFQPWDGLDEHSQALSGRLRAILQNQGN
PABP polyA inh: blocks human PABP binding to poly(A) RNA | P11940 | fluorescence polarization | calls only at 35 µM | 290,000 tested, 1% active | AID 2014;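 also: calls also rest on retests at 20 µM and on dose response follow-up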
PABP1 MLLE inh: blocks PAM2 peptide binding to the PABP1 MLLE domain; P11940; GST-MLLE / FITC-PAM2 fluorescence polarization; inhibition, % at 20 µM; 360,000 tested, 0.36% active; in the data active = inhibition above about 35%, passing the limit was not always enough;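 also: plate controls were DMSO wells with GST-MLLE for no effect and wells lacking GST-MLLE protein for full effect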
A3G deaminase: APOBEC3G (human) deaminase inhibition. 330,000 tested, 0.28% active. inhibition, % at 20 µM. recombinant A3G, ssDNA deamination FAM/TAMRA fluorescence. Q9HC16;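 active = inhibition of at least 40% at 20 µM, with no more than 30% in the related APOBEC3A deaminase screen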;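 also: plate controls were DMSO wells with A3G for no effect and wells lacking A3G enzyme for full effect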
Numbers without * were called inactive; i = inactive; u = inconclusive; x = not tested or not shown; + = active, no number. Hits are enriched below; roughly 2.6% of the tested compounds scored in any of these assays. Unless noted, no rule for the calls is given here.

SMILES | PHOSPHO1 inh | eIF4H inh | A3A deaminase | PABP polyA inh | PABP1 MLLE inh | A3G deaminase
O=C(NC(=S)Nc1cc([N+](=O)[O-])ccc1O)c1cccnc1 | 24 | 7 | -2 | i | 42* | -7
Cc1cc(C)cc(N(CC(=O)NCc2ccccc2Cl)S(=O)(=O)c2c(C)[nH]c(=O)[nH]c2=O)c1 | 4 | -13 | -1 | i | 13 | -4
O=C1c2cccnc2C(=O)N1Cc1ccc(S(=O)(=O)N2CCN(c3ccccc3)CC2)cc1 | 27 | -6 | 1 | i | -1 | -2
COC(=O)Nc1ccc(SCC(=O)c2cccc([N+](=O)[O-])c2)cc1 | 38 | -3 | -5 | i | 42* | -9
COc1cccc(-n2cn[nH]c2=S)c1 | 21 | -6 | -8 | i | -10 | -20
O=C(Nc1cccc(N=Cc2cc(Br)cc(Br)c2O)c1)c1ccco1 | 1 | u | x | + | -8 | x
NC(=O)c1ccc(/C=N/O)[n+](Cc2ccccc2)c1 | 19 | -3 | -4 | i | 10 | -4
Cc1cc(C(=O)CC#N)c(C)n1-c1ccc(OC(F)F)cc1 | 6 | 8 | 3 | i | -11 | -6
CN(Cc1ccccn1)C(=O)c1cc(COc2ccc(F)cc2Cl)on1 | x | x | x | x | 13 | x
COc1ccc(NC(=S)Nc2ccc(OC)cc2OC)c(OC)c1 | 64* | 3 | 1 | i | -11 | 3
CSc1nncc(/C(C)=N\Nc2ccccc2C)n1 | 95* | 0 | -2 | i | 16 | -4
Oc1ccc(N=Cc2ccc(-c3cccs3)s2)cc1 | 5 | 51* | 2 | i | -3 | 7
CC(Sc1ccccc1F)C(=O)Nc1ccc2c(c1)OCCO2 (stereo unspecified) | x | x | -2 | x | -3 | -4
Cc1ccccc1C(OCC(O)CN1CCN(CCO)CC1)c1ccccc1 (stereo unspecified) | 15 | 5 | -3 | i | -3 | -8
CCCCN(C(=O)c1cc(-c2ccco2)nc2ccccc12)c1c(N)n(CCCC)c(=O)[nH]c1=O | x | x | 39 | x | 12 | 15
CCN(CC)c1ccc(NC(=O)c2ccc(Br)o2)cc1 | 71* | 0 | -1 | i | -5 | 1
CC1NC(=O)c2cccnc2-n2c1nc1ccccc1c2=O (stereo unspecified) | x | x | x | x | -4 | x
N#Cc1cccc(NC(=O)COC(=O)Cn2nc(-c3ccccc3)oc2=O)c1 | x | x | -7 | x | -1 | -7
CC(=O)Nc1c(Nc2ccccc2)c2ccccc2oc1=O | -6 | -7 | -2 | i | 47* | -6
Cc1cccc(NC2SC(=O)NC2=O)c1 (stereo unspecified) | -9 | 6 | -1 | i | 52* | -13
O=C(Cc1cccs1)NCCS(=O)(=O)N1CCN(c2ccccc2)CC1 | x | x | x | x | 13 | x
Cn1c(N)c(NC(=S)NC2CCCCC2)c(=O)n(C)c1=O | x | x | x | x | -49 | x
Cc1cc(C(=O)OCC(=O)c2ccc(Br)s2)no1 | -2 | 6 | 5 | i | -6 | 1
Cc1cc(C)c(NS(=O)(=O)c2ccc3c(c2)oc(=O)n3C)c(C)c1 | x | x | x | x | -4 | x
N#CC1=C(N)Oc2cc(N)ccc2C1c1ccc(F)cc1F (stereo unspecified) | 29 | 59 | -7 | + | -28 | -7
SMILES | PHOSPHO1 inh | eIF4H inh | A3A deaminase | PABP polyA inh | PABP1 MLLE inh | A3G deaminase
COc1cc(N=Nc2ccc(Br)cc2)cc(C=O)c1O | x | x | x | x | -2 | x
CC(=O)c1sc(NC(=O)c2ccc(F)c(S(=O)(=O)N3CCOCC3)c2)nc1C | x | x | -2 | x | -3 | -6
O=C(NCCc1ccc(Cl)cc1)c1ccc2[nH]c(=O)c(=O)[nH]c2c1 | -47 | -8 | -2 | i | -5 | -6
O=C(CSc1ccc2nnc(-c3cccc(F)c3)n2n1)NCc1ccco1 | 65* | 6 | -6 | i | 5 | -5
O=C(CSc1nnc(CNC(=O)c2ccccc2F)o1)Nc1ccc2c(c1)OCCO2 | 10 | 0 | 2 | i | 47* | 1
O=C1C2C3C=CC(C4CC34)C2C(=O)N1/N=C/c1ccc(-c2ccc([N+](=O)[O-])cc2)o1 (stereo unspecified) | 35 | -2 | -1 | i | -18 | -3
Cc1occc1-c1nnc(SCC(=O)c2cc3ccccc3oc2=O)o1 | 34 | 60* | 4 | i | 15 | -1
O=C(c1ccc(Oc2cc(Cl)cc(Cl)c2)o1)N1CCCCC1 | 20 | -7 | 1 | i | -3 | -4
N#Cc1sc2nc3c(c(-c4ccco4)c2c1N)CCCC3 | 81* | 34 | 1 | i | 6 | -4
S=c1[nH]c2cnccc2n1Cc1ccccc1 | -46 | 0 | -4 | i | -73 | 13
Cc1ccc(-c2nc3c(c(=O)[nH]c(=O)n3Cc3ccccc3)n2C)o1 | 0 | 88* | x | + | 3 | x
Cc1ccc(O)c(Cc2cc(C)cc(Cc3cc(C)ccc3O)c2O)c1 | x | x | x | x | 1 | x
Cc1cc(C)n(-c2ccc(NC(=O)C3CCCCN3C(=O)c3ccoc3C)cc2)n1 (stereo unspecified) | 44 | 0 | -4 | i | -16 | -6
Clc1ncccc1-c1nc2ccccc2s1 | 61* | 7 | -4 | i | 4 | -9
CCN(CC(=O)Nc1c(F)cccc1F)C(=O)c1ccc2c(c1)OCCO2 | x | x | -1 | x | 16 | -6
CC1(C)Oc2ccc3ccc(=O)oc3c2/C(=C/O)C1=O | -16 | -2 | -4 | i | -29 | 17
[O-][n+]1ccccc1/C=C/c1ccccc1 | x | x | 0 | x | -8 | -4
Cc1cc(C(=O)COC(=O)c2ccc(O)cc2)c(C)n1Cc1ccco1 | -24 | 74* | -1 | + | -15 | 6
Cc1cccc(C(O)c2ncc(-c3ccc(F)cc3)[nH]2)c1C (stereo unspecified) | x | x | x | x | -7 | x
O=C(COC(=O)/C=C/c1ccco1)Nc1ncc(Cl)cc1Cl | 5 | 79* | 37 | + | 5 | 3
COCc1c(C(=O)N/N=C/c2ccncc2)nnn1-c1nonc1N | 37 | 4 | 0 | i | -1 | -4

Bioassay records as filed in PubChem.
